# Assay results published in PubChem BioAssay (EPA / NIEHS).
# Activity calls are given as the source filed them. How the source made its calls: active means hit-call score of the fitted dose curve at least 0.9, where 1 is the maximum; inactive means score below 0.9.
# Experiments:
# [1] = read-out: urokinase plasminogen activator (uPA), PLAU (gene 5328); assay: BSK_KF3CT_uPA: BioMAP Diversity Plus: KF3CT Assay for urokinase plasminogen activator (uPA) Biomarker Activity (AID 2283075); conditions: primary human keratinocytes with fibroblasts; actives raise or lower the signal
# In short: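 Human keratinocyte plus foreskin fibroblast primary co-culture exposed to chemical for 24 h. uPA levels were quantified by ELISA, and activity was fitted bidirectionally against a DMSO negative-control baseline.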
# [2] = read-out: CD40, CD40 (gene 958); assay: BSK_LPS_CD40: BioMAP Diversity Plus: LPS Assay for CD40 Biomarker Activity (AID 2283076); conditions: primary human HUVEC with PBMC; actives raise or lower the signal
# In short: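 In the LPS system of human endothelial cells with peripheral blood mononuclear cells, CD40 levels were read by ELISA 24 h post-treatment. Signal changes in either direction were fitted against the DMSO baseline, with parallel SRB protein staining.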
# [3] = read-out: E-selectin (Homo sapiens) (UniProt P16581); assay: BSK_LPS_Eselectin: BioMAP Diversity Plus: LPS Assay for Eselectin Biomarker Activity (AID 2283077); conditions: primary human HUVEC with PBMC; actives raise or lower the signal
# In short: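 E-selectin ELISA on LPS-stimulated endothelial cell/PBMC co-cultures, read 24 h post-treatment; gains and losses fitted against DMSO. Parallel SRB staining (0.1% SRB after 10% TCA fixation, 560 nm) flags overt cytotoxicity.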
# [4] = read-out: Interleukin-8 (IL8), CXCL8 (gene 3576); assay: BSK_LPS_IL8: BioMAP Diversity Plus: LPS Assay for Interleukin-8 (IL8) Biomarker Activity (AID 2283078); conditions: primary human HUVEC with PBMC; actives raise or lower the signal
# In short: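 ELISA read-out of IL-8 after 24 h chemical treatment of LPS-activated endothelial/PBMC human primary co-cultures. Changes either up or down relative to DMSO; overt cytotoxicity checked by sulforhodamine B staining in parallel wells.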
# [5] = BSK_LPS_SRB: Viability Assessment in the BioMAP Diversity Plus: LPS Assay (AID 2283079); conditions: primary human HUVEC with PBMC;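 further: total protein by sulforhodamine B absorbance as a cytotoxicity measure; measured one day after compound addition; fitted in both directions against DMSO so loss or gain of signal counts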
# In short: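 SRB viability endpoint: cells fixed with 10% TCA, stained with 0.1% SRB, read at 560 nm, 24 h post-dose. HUVEC/PBMC co-culture; signal change in either direction scored relative to DMSO.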
# [6] = read-out: Interleukin-1 alpha (IL1a), IL1A (gene 3552); assay: BSK_LPS_IL1a: BioMAP Diversity Plus: LPS Assay for Interleukin-1 alpha (IL1a) Biomarker Activity (AID 2283080); conditions: primary human HUVEC with PBMC; actives raise or lower the signal
# In short: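 Readout is IL-1a level by ELISA, 24 h post-dose, fitted as gain or loss relative to DMSO. System: LPS-activated human primary co-culture of vascular endothelium and peripheral blood mononuclear cells, with parallel SRB total-protein cytotoxicity.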
# [7] = read-out: Monocyte Chemoattractant Protein-1 (MCP1), CCL2 (gene 6347); assay: BSK_LPS_MCP1: BioMAP Diversity Plus: LPS Assay for Monocyte Chemoattractant Protein-1 (MCP1) Biomarker Activity (AID 2283081); conditions: primary human HUVEC with PBMC; actives raise or lower the signal;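 on AC50: secreted MCP-1 protein quantified by ELISA in culture supernatant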
# In short: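 Secreted MCP-1 read by ELISA at 24 h post-dosing in an LPS-activated co-culture of endothelial cells with peripheral blood mononuclear cells. Fits run in both directions, DMSO as baseline; parallel SRB staining tracks overt cytotoxicity.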
# [8] = BSK_LPS_PGE2: BioMAP Diversity Plus: LPS Assay for Prostaglandin E2 (PGE2) Biomarker Activity (AID 2283082); conditions: primary human HUVEC with PBMC; actives raise or lower the signal
# In short: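 Endpoint derived from bidirectional curve fitting versus DMSO of ELISA-measured PGE2 in LPS-stimulated human primary vascular co-culture (HUVEC with PBMC) harvested at 24 h.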
# [9] = read-out: Macrophage colony-stimulating factor (MCSF), CSF1 (gene 1435); assay: BSK_LPS_MCSF: BioMAP Diversity Plus: LPS Assay for Macrophage colony-stimulating factor (MCSF) Biomarker Activity (AID 2283083); conditions: primary human HUVEC with PBMC; actives raise or lower the signal
# In short: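 Bidirectional fitting against DMSO was applied to M-CSF levels read by ELISA at 24 h post-dose. The system pairs human umbilical vein endothelium with peripheral blood mononuclear cells; parallel SRB staining tracked cytotoxicity.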
# [10] = read-out: Tissue Factor, F3 (gene 2152); assay: BSK_LPS_TissueFactor: BioMAP Diversity Plus: LPS Assay for Tissue Factor Biomarker Activity (AID 2283084); conditions: primary human HUVEC with PBMC; actives raise or lower the signal
# In short: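 Compound was added to an endothelial cell/PBMC co-culture, and after 24 h tissue factor (CD142) was read by ELISA. Gain or loss of signal was fitted against a DMSO baseline, and parallel SRB staining (560 nm) tracked overt cytotoxicity.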
# [11] = read-out: Tumor necrosis factor (Homo sapiens) (UniProt P01375); assay: BSK_LPS_TNFa: BioMAP Diversity Plus: LPS Assay for Tumour Necrosis Factor alpha (TNFa) Biomarker Activity (AID 2283085); conditions: primary human HUVEC with PBMC; actives raise or lower the signal
# In short: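 Primary human vascular co-culture of HUVEC and PBMC; TNFa ELISA 24 h after treatment, analysed as increase or decrease relative to DMSO control.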
# [12] = read-out: Vascular cell adhesion molecule 1 (VCAM1), VCAM1 (gene 7412); assay: BSK_LPS_VCAM1: BioMAP Diversity Plus: LPS Assay for Vascular cell adhesion molecule 1 (VCAM1) Biomarker Activity (AID 2283086); conditions: primary human HUVEC with PBMC; actives raise or lower the signal
# In short: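 Primary human vascular co-culture (umbilical vein endothelium plus PBMC) stimulated with LPS received chemical; 24 h later VCAM-1 was read by ELISA. Overt cytotoxicity was assessed by sulforhodamine B staining of parallel cultures at the same time point.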
# [13] = read-out: CD38, CD38 (gene 952); assay: BSK_SAg_CD38: BioMAP Diversity Plus: SAg Assay for CD38 Biomarker Activity (AID 2283087); conditions: primary human HUVEC with PBMC; actives raise or lower the signal
# In short: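 Fluorescence ELISA of cell-surface CD38 served as the read-out, with either increase or decrease fitted against DMSO controls. Cells were a human umbilical vein endothelium plus PBMC co-culture under SEB/TSST-1 stimulation, measured 24 h after dosing.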
# [14] = read-out: CD40, CD40 (gene 958); assay: BSK_SAg_CD40: BioMAP Diversity Plus: SAg Assay for CD40 Biomarker Activity (AID 2283088); conditions: primary human HUVEC with PBMC; actives raise or lower the signal
# In short: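 CD40 is measured by fluorescence ELISA in an endothelial/PBMC primary human co-culture at 24 h post-dose. Fitting is bidirectional, DMSO baseline. Parallel SRB staining (560 nm) flags cytotoxicity.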
# [15] = read-out: CD69, CD69 (gene 969); assay: BSK_SAg_CD69: BioMAP Diversity Plus: SAg Assay for CD69 Biomarker Activity (AID 2283089); conditions: primary human HUVEC with PBMC; actives raise or lower the signal;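 on AC50: cell surface CD69 protein quantified by ELISA with fluorescence detection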
# In short: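 Endothelial/PBMC co-culture; chemical added; 24 h incubation; CD69 ELISA with fluorescence detection; bidirectional fit vs DMSO.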
# [16] = read-out: Monocyte Chemoattractant Protein-1 (MCP1), CCL2 (gene 6347); assay: BSK_SAg_MCP1: BioMAP Diversity Plus: SAg Assay for Monocyte Chemoattractant Protein-1 (MCP1) Biomarker Activity (AID 2283090); conditions: primary human HUVEC with PBMC; actives raise or lower the signal
# In short: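 MCP-1 levels in the endothelial–PBMC SAg co-culture were quantified by ELISA at 24 h post-dosing; both increases and decreases versus DMSO scored. Cytotoxicity monitored by SRB total protein in parallel cultures.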
# [17] = read-out: E-selectin (Homo sapiens) (UniProt P16581); assay: BSK_SAg_Eselectin: BioMAP Diversity Plus: SAg Assay for Eselectin Biomarker Activity (AID 2283091); conditions: primary human HUVEC with PBMC; actives raise or lower the signal
# In short: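 Cell-surface E-selectin is read by ELISA at 24 h in the SAg co-culture of HUVEC and PBMC. Curves are fitted in both directions relative to DMSO. Parallel SRB total-protein staining tracks overt toxicity.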
# [18] = read-out: Monokine induced gamma interferon (MIG), CXCL9 (gene 4283); assay: BSK_SAg_MIG: BioMAP Diversity Plus: SAg Assay for Monokine induced gamma interferon (MIG) Biomarker Activity (AID 2283092); conditions: primary human HUVEC with PBMC; actives raise or lower the signal
# In short: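 Measures CXCL9 protein by ELISA in a human vascular primary-cell co-culture (umbilical vein endothelium with PBMC) 24 h after chemical addition. Activity is scored up or down from the DMSO control.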
# [19] = BSK_SAg_PBMCCytotoxicity: PBMC Cytotoxicity Assessment in the BioMAP Diversity Plus: SAg Assay (AID 2283093); conditions: primary human HUVEC with PBMC;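 further: PBMC viability measured as Alamar Blue reduction fluorescence at 546/580 nm; fitted both ways against DMSO so a hit may be loss or gain of signal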;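 on AC50: PBMC superantigen activated with SEB plus TSST-1 one hour after compound addition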
# In short: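 Human umbilical vein endothelial cells co-cultured with PBMC; PBMC (75,000/well) pre-treated with compound 1 h, then activated with SEB and TSST-1 (20 ng/mL final each) for 90 h. Alamar Blue added 6 h, fluorescence 546/580 nm; bidirectional fit versus DMSO.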
# [20] = read-out: Interleukin-8 (IL8), CXCL8 (gene 3576); assay: BSK_SAg_IL8: BioMAP Diversity Plus: SAg Assay for Interleukin-8 (IL8) Biomarker Activity (AID 2283094); conditions: primary human HUVEC with PBMC; actives raise or lower the signal
# In short: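 In this co-culture of human umbilical vein endothelium with peripheral blood mononuclear cells, IL-8 is assayed by ELISA at 24 h. DMSO serves as baseline for bidirectional curve fitting.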
# Chain of Tumor necrosis factor (Homo sapiens) (P01375 whole entry, looked up): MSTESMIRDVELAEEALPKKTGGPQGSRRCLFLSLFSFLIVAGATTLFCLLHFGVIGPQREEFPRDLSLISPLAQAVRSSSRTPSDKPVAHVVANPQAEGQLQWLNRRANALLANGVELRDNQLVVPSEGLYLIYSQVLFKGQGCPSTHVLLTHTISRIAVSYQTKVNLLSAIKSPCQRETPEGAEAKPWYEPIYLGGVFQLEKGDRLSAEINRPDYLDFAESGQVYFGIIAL
# Chain of E-selectin (Homo sapiens) (P16581 whole entry, looked up): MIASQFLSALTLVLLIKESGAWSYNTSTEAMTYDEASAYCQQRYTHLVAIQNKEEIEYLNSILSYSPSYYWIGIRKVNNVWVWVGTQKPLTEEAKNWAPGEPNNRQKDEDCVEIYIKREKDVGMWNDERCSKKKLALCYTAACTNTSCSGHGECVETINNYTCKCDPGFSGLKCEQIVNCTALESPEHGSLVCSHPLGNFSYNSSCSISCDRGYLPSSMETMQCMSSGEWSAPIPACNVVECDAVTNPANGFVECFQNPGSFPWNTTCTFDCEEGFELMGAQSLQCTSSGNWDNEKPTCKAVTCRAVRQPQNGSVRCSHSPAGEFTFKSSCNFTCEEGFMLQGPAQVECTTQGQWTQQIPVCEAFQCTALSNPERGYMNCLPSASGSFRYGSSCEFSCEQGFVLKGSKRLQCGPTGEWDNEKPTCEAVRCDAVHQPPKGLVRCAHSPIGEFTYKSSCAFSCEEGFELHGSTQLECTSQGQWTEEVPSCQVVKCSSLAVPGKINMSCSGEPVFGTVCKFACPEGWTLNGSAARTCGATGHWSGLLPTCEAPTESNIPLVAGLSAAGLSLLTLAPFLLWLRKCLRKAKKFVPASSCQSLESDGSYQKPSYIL
structure (smiles),measurement,setting,value
[Cl][Sn]([c]1ccccc1)([c]1ccccc1)[c]1ccccc1,AC50,[1],0.168 µM (active)
same,AC50,[2],0.117 µM (active)
same,AC50,[3],0.305 µM (active)
same,AC50,[4],0.577 µM (active)
same,AC50,[5],1.08 µM (active)
same,AC50,[6],0.154 µM (active)
same,AC50,[7],0.258 µM (active)
same,outcome,[8],inactive
same,AC50,[9],0.138 µM (active)
same,AC50,[10],0.308 µM (active)
same,AC50,[11],0.134 µM (active)
same,AC50,[12],0.195 µM (active)
same,AC50,[13],0.141 µM (active)
same,AC50,[14],0.146 µM (active)
same,AC50,[15],0.176 µM (active)
same,AC50,[16],0.327 µM (active)
same,AC50,[17],0.227 µM (active)
same,AC50,[18],0.259 µM (active)
same,AC50,[19],0.125 µM (active)
same,AC50,[20],0.253 µM (active)
CCOP(=S)(OCC)SCS(=O)(=O)C(C)(C)C,outcome,[1],inactive
same,outcome,[2],inactive
same,outcome,[3],inactive
same,outcome,[4],inactive
same,outcome,[5],inactive
same,outcome,[6],inactive
same,outcome,[7],inactive
same,outcome,[8],inactive
same,outcome,[9],inactive
same,outcome,[10],inactive
same,outcome,[11],inactive
same,outcome,[12],inactive
same,outcome,[13],inactive
same,outcome,[14],inactive
same,outcome,[15],inactive
same,outcome,[16],inactive
same,outcome,[17],inactive
same,outcome,[18],inactive
same,outcome,[19],inactive
same,outcome,[20],inactive
CC(C)N(C(=O)CCl)c1ccccc1,AC50,[1],33.3 µM (active)
same,AC50,[2],13.9 µM (active)
same,AC50,[3],25.4 µM (active)
same,AC50,[4],20 µM (active)
same,AC50,[5],20 µM (active)
same,AC50,[6],5.56 µM (active)
same,AC50,[7],27.3 µM (active)
same,outcome,[8],inactive
same,AC50,[9],20 µM (active)
same,outcome,[10],inactive
same,AC50,[11],26 µM (active)
same,AC50,[12],18 µM (active)
same,AC50,[13],20 µM (active)
same,AC50,[14],27.5 µM (active)
same,AC50,[15],20 µM (active)
same,AC50,[16],27.9 µM (active)
same,AC50,[17],20 µM (active)
same,AC50,[18],31.1 µM (active)
same,AC50,[19],16.7 µM (active)
same,outcome,[20],inactive
Cc1ccccc1OP(=O)(Oc1ccccc1)Oc1ccccc1,outcome,[1],inactive
same,AC50,[2],15.7 µM (active)
same,AC50,[3],29.2 µM (active)
same,outcome,[4],inactive
same,AC50,[5],20 µM (active)
same,AC50,[6],28.1 µM (active)
same,AC50,[7],20 µM (active)
same,outcome,[8],inactive
same,AC50,[9],20 µM (active)
same,outcome,[10],inactive
same,outcome,[11],inactive
same,AC50,[12],20 µM (active)
same,AC50,[13],20 µM (active)
same,AC50,[14],28.3 µM (active)
same,AC50,[15],28.1 µM (active)
same,AC50,[16],20 µM (active)
same,AC50,[17],30.9 µM (active)
same,outcome,[18],inactive
same,outcome,[19],inactive
same,AC50,[20],9.82 µM (active)
